{
  "source": "PubChem BioAssay AID504715",
  "about": "(Sanford-Burnham Center for Chemical Genomics, 2011)",
  "note": "This is one part of the list. A number with no mark means an inactive call.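 How the source made its calls: active means compounds giving 40% or more inhibition at 20 µM in any one of the three replicates; inactive means the rest.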",
  "data": [
    {"target": "Uracil-DNA glycosylase (Escherichia coli (strain K12)) (UniProt P12295)", "sequence (P12295 whole entry, looked up)": "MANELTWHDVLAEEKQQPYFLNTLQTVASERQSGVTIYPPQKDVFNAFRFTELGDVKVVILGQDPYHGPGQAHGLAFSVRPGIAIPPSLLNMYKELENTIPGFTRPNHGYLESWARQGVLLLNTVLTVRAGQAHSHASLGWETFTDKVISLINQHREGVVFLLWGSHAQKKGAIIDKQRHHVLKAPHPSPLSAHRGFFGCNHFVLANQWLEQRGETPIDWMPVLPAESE", "assay": "uracil-DNA glycosylase inhibition, oligo cleavage readout – biochemical, single concentration, fluorescence, FAM/TAMRA oligo, counter-screen for APOBEC3G inhibitor project, confirmation (AID 504715);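 further: plate controls were DMSO wells with UDG and oligo for no effect and DMSO wells lacking both for full effect; inhibitors lower the FAM signal released by uracil excision and alkaline cleavage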", "conditions": "UDG counterscreen, at 20 µM, active compounds read high", "units": {"inhibition": "%"}, "values": [
      {"compound": "COc1cccc(C(=O)CC(=O)C(=O)Nc2ccc([N+](=O)[O-])cc2C)c1", "inhibition": 3.46},
      {"compound": "O=C1CC(Sc2ncn[nH]2)C(=O)N1c1ccccc1", "note": "(stereo unspecified)", "inhibition": -0.97},
      {"compound": "COc1ccccc1-n1c(-c2cc(-c3ccco3)[nH]n2)n[nH]c1=S", "inhibition": -3.83},
      {"compound": "CCOc1cc(C(=S)N2CCOCC2)ccc1O", "inhibition": -2.88},
      {"compound": "Cc1ccc(S(=O)(=O)N(C)CC(=O)NCCc2c[nH]c3ccccc23)cc1", "inhibition": -2.52},
      {"compound": "O=C1C=CC(=O)N1c1ccc(N2CCCCC2)cc1", "inhibition": -1.51},
      {"compound": "Fc1ccccc1/C=N/n1c(-c2cccnc2)n[nH]c1=S", "inhibition": 0.6},
      {"compound": "CC1=C/C(=N\\OS(=O)(=O)c2ccccc2)C=CC1=O", "inhibition": 1.47},
      {"compound": "CC(=O)N1CC[n+]2c(-c3ccc([N+](=O)[O-])cc3)csc21", "inhibition": -1.28},
      {"compound": "COC(=O)c1cccc(-n2[nH]nnc2=S)c1", "inhibition": -3.23},
      {"compound": "Cc1cc(-c2n[nH]c(=S)n2/N=C/c2ccco2)n[nH]1", "inhibition": 2.12},
      {"compound": "Cc1n[nH]c(=S)n1/N=C/c1ccc(Br)o1", "inhibition": -0.61},
      {"compound": "S=c1[nH]nc(Nc2ccccc2)s1", "inhibition": 6.03},
      {"compound": "O=c1[nH]c2ccccc2n2c(-c3ccccc3)nnc12", "inhibition": -5.75},
      {"compound": "Cc1nc([N+](=O)[O-])nn1C12CC3CC(CC(Br)(C3)C1)C2", "inhibition": 2.58},
      {"compound": "Cc1cc(C)c2c(-c3ccc(F)cc3)c(C#N)c(=O)n(C)c2n1", "inhibition": -3.68},
      {"compound": "Cc1cccc(-n2c(N)c(C(=O)N3CCN(C)CC3)sc2=S)c1", "inhibition": -3.91},
      {"compound": "S=c1[nH]nc(-c2ccco2)n1/N=C/c1ccccc1", "inhibition": -2.84},
      {"compound": "COc1ccc(OCc2n[nH]c(=S)n2N)cc1", "inhibition": -3.03},
      {"compound": "O=C(Cn1cnc([N+](=O)[O-])n1)NCCc1ccccc1", "inhibition": 5.33},
      {"compound": "S=c1[nH]nc2c3c4c(sc3ncn12)CCCC4", "inhibition": -7.25}
    ]}
  ]
}
